Pol kappa inh = blocks human DNA polymerase kappa activity. purified Pol kappa, fluorescent DNA synthesis assay, 10 min. Potency, µM (series often up to 107 µM), usual class: inhibitors. 400,000 compounds, 0.53% hits. AID 588579
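Readout: fluorescence, taken kinetically at 0 and 10 min. Conditions: 10 nM Pol kappa, 15 min RT compound preincubation, 50 nM substrate final. Controls: enzyme-free buffer wells.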
FEN1 inh = human FEN1 inhibition. P39748. Potency, µM (highest dose often 114 µM), hits mostly inhibitors. Recombinant FEN1 flap cleavage, fluorescence, 15 min. 390,000 compounds, 0.35% hits. AID 588795; also: nearly all actives have a fitted effect of over 65% in size
Target sequence (P39748 whole entry, looked up): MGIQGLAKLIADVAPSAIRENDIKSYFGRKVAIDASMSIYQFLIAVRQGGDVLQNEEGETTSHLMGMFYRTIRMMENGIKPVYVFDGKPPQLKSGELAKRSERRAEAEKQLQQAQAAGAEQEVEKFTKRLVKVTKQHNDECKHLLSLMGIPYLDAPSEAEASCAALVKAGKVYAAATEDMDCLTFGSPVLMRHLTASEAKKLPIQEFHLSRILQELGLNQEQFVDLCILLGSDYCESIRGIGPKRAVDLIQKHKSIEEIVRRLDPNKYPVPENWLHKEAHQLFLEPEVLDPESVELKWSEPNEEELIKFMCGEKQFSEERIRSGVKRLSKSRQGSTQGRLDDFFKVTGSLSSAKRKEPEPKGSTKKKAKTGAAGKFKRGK
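FEN1 at 10 nM preincubated with compounds 15 min at room temperature, then flap DNA substrate added at 50 nM final. Signal read at 0 and 15 min; concentration-response fitted with four-parameter Hill equation.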
POLI inh = inhibitors of human DNA polymerase iota; Pol iota fluorescent replication assay, 10 min; AID 588590; Potency, µM (series often up to 115 µM), most hits filed as inhibitors; 390,000 compounds, 1% hits
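Fluorescent replication assay read twice, at 0 min and 10 min after adding 50 nM (final) substrate. Enzyme (10 nM) and compounds were first incubated 15 min at room temperature; enzyme-free buffer wells were negative controls.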
POLH inh = DNA polymerase eta (human) inhibition. Potency, µM (top dose mostly 114 µM), most hits filed as inhibitors. AID 588591. recombinant Pol eta, fluorescent DNA replication assay. 390,000 compounds, 1.2% hits. Q9Y253
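Pol eta (10 nM) was preincubated with compounds for 15 min at room temperature, after which fluorescent replication substrate (50 nM final) was added to start the reaction. Fluorescence was read kinetically at 0 and 10 min.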
POLB inh = blocks human DNA polymerase beta activity. Potency, µM (titrated, usually from 114 µM), most hits filed as inhibitors. P06746. AID 485314. 340,000 compounds, 1.3% hits. Pol beta primer extension/strand displacement, fluorescence kinetic
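Human Pol beta at 10 nM; strand-displacement substrate 50 nM final. Compound exposure 15 min at room temperature before start, reaction 10 min at room temperature.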
PGK inhibitor = inhibitors of T. brucei phosphoglycerate kinase; P07378; PGK/GAPDH coupled, Kinase-Glo luminescence, 60 min; Potency, µM (series often up to 57.5 µM), hits mostly inhibitors; 380,000 compounds, 0.043% hits; AID 602233; also: nearly all actives have a fitted effect of over 60% in size
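Luminescent ATP detection (Kinase-Glo Plus) follows a 60-minute room-temperature incubation, with wells lacking PGK as controls. Buffer: 100 mM TEA (pH 7.6), 5 mM MgCl2, 0.01% Tween-20. Coupling enzyme GAPDH (100 nM final) supplies unstable 1,3-BPG in-well.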
Numbers stand for hits; . = inactive; ? = inconclusive; / = no result shown; ! = repeats disagree; [ ] = another dose, or the depositor's remark. In the library only some 2.4% were active in any assay of this set; here they are far more common. Calls follow the shape of the dose curve; as a rule, active = well fitted curve in the direction sought with a large enough effect; inconclusive = small, poorly fitted or top-dose-only effect, or another doubt; inactive = no such curve, though single readings can be large; an effect the other way counts as inactive or inconclusive.

SMILES	Pol kappa inh	FEN1 inh	POLI inh	POLH inh	POLB inh	PGK inhibitor
Cc1ccc(-n2nc(C)c3c(C(=O)O)cc(C)nc32)cc1	.	.	?	.	.	.
CN(CC(=O)Nc1ccc(F)c(F)c1F)C(=O)/C=C/c1ccc(Cl)cc1	.	.	.	.	.	.
Cc1ccc(Cl)cc1N1CCN(C(=O)CSc2cc(=O)n(C)c3ccccc23)CC1	.	.	.	.	.	.
CCCCN(CCCC)S(=O)(=O)c1ccc(NC(=O)Cc2cccs2)cc1	?	.	50µM	79µM	?	.
C=C1C=C(C)n2ncc(C(=O)Nc3cccc(C(=O)Nc4cccc(C(F)(F)F)c4)c3)c2N1	.	.	.	/	/	/
COc1ccc(/C=C/c2ccc3ccccc3[n+]2C)cc1OC	?	.	.	.	28µM	.
CC(=O)Nc1ccccc1-c1nc2ccccc2n(Cc2cccc(Br)c2)c1=O	.	.	.	/	.	/
c1ccc(Nc2c(-c3ccco3)nc3ccccn23)cc1	.	.	.	.	.	.
NC(=O)c1ccc(Oc2ccc3ccc(=O)oc3c2)c([N+](=O)[O-])c1	?	.	?	28.2µM	?	.
CCCCOc1ccc(C(=O)N/N=C/c2ccc(OCCN3CCCCC3)c(OC)c2)cc1	?	.	?	?	15.8µM	.
CCC(C(=O)NCc1ccco1)n1nc(-c2ccc(OC)cc2)ccc1=O (configuration not stated)	?	.	?	?	45µM	.
Cc1ccc(CCNC(=O)CCCn2c(=O)c3ccccc3n(CC(=O)Nc3cc(Cl)ccc3C)c2=O)cc1	.	.	.	.	.	.
COC1=CC(=Cc2c(N)n3nc(CC(=O)N4CCCCC4)sc3nc2=O)C=C(OC)C1=O	?	.	?	56.2µM	.	.
Cc1ccccc1-n1c(C)cc(/C=N/Nc2ccc([N+](=O)[O-])cn2)c1C	.	.	.	.	.	.
CC(C)CC(=O)Nc1c(C(=O)N2CCN(c3ccccc3F)CC2)oc2ccccc12	.	.	.	.	.	.
CC(C)(C)NC(=O)Cc1ccc(S(=O)(=O)N2CCCC2)s1	.	.	.	14µM	35µM	.
CNC(=O)c1ccc2nc(-c3ccco3)c(-c3ccco3)nc2c1	8.91µM	6.31µM	8.91µM	/	/	/
COc1cc(C2Nc3cccc4cccc(c34)N2)ccc1O	.	.	.	?	.	.
COc1ccc2nc(-c3ccco3)c(-c3ccco3)nc2c1	?	?	?	3.2µM	22µM	.
CN(/N=C/c1ccc(-c2ccc([N+](=O)[O-])cc2)o1)c1ccccc1	.	.	.	.	.	.
COc1ccc(CCn2c(=N)c(C(=O)NCc3ccco3)cc3c(=O)n4ccccc4nc32)cc1OC	?	.	16µM	45µM	/	.
C=CCN1C(=O)/C(=C\C=C2\N(C)c3ccccc3C2(C)C)SC1=S	.	?	?	?	?	.
COc1ccc(-c2cc(-c3ccccc3)nc(SC(C)C(=O)O)c2C#N)cc1 (configuration not stated)	.	.	40µM	.	.	.
COc1ccc(C(=O)/C(Br)=C/C(=O)O)cc1	.[19.4 µM]	/	/	/	/	/
CCCCOc1ccc(C(=O)Nc2cccc(-c3nc4cccnc4s3)c2)cc1	.	.	.	.	.	.
SMILES	Pol kappa inh	FEN1 inh	POLI inh	POLH inh	POLB inh	PGK inhibitor
CC1CCc2nc3ccc(S(=O)(=O)N4CCC(C(=O)O)CC4)cc3c(C(=O)O)c2C1 (configuration not stated)	.	.	.	.	.	.
CCc1ccccc1NC(=O)CNC(=O)c1ccc(OCc2cn3ccccc3n2)cc1	.	.	45µM	.	/	.
Cc1ccc(NC(=O)N2CCc3cc(S(=O)(=O)N4CCC(C)CC4)ccc32)cc1	.	.	.	/	.	/
O=C(N/N=C/c1cccc([N+](=O)[O-])c1)c1cc(-c2ccc3c(c2)OCO3)n[nH]1	?	.	?	17.8µM	.	.
[N-]=[N+]=Nc1ccc(C(=O)CSC[C@H](NC(=O)CC[C@H](N)C(=O)O)C(=O)NCC(=O)O)cc1	?	/	28µM	?	?	/
CCCc1nn2c(=O)cc(COC(=O)c3ccccc3NC(=O)COc3ccccc3F)nc2s1	.	.	.	.	.	.
CC(=O)COc1ccc2c(c1C)O/C(=C\c1ccco1)C2=O	?	.	?	22µM	45µM	.
CCCCNC(=O)c1sc(=S)n2c1[nH]c(=O)c1ccccc12	.	?	.	?	?	.
COC(=O)c1ccc(C(=O)Nc2ccc3nc(-c4cccnc4)[nH]c3c2)cc1	.	.	.	.	.	.
Cc1cc(C(=O)Cn2ncc(Cl)c(Cl)c2=O)c(C)n1CC(F)(F)F	.	.	?	22.4µM	.	.
C/C(=N\NC(=O)c1ccc(Br)cc1)C1C(=O)c2ccccc2C1=O	.	.	.	.	.	.[11.5 µM]
Clc1cccc(N/N=C/c2ccc(N3CCOCC3)cc2)c1	.	.	.	?	.	.
Cc1ccc(N(Cc2cccs2)C(=O)c2ccco2)cc1	.	.	.	.	.	.
COc1cc(NC(=O)C2CC(c3c(F)cccc3Cl)=NO2)c(OC)cc1Cl (configuration not stated)	.	.	.	.	.	.
c1coc(-c2nc(-c3ccco3)c(-c3ccco3)nc2-c2ccco2)c1	8.9µM	35µM	?	4µM	2.5µM	?
O=C(CCc1nc2ccccc2[nH]1)N1CCN(C(=O)c2ccco2)CC1	.	.	.	.	.	.
CCOc1cccc2cc(-c3nnc(NCc4ccc5c(c4)OCO5)s3)c(=O)oc12	.	.	.	4µM	?	.
CCCN(CCC)C(=O)c1nn(C)c2c1CSc1ccc(C)cc1-2	.	.	.	.	.	.
Cc1cccc2c(N=O)c(O)[nH]c12	.	.	.	35µM	.	.
O=C(N/N=C/c1cccn1-c1ccc(O)cc1)c1cccc2ccccc12	.	.	.	.	.	.
O=C(CN1CCOCC1)N/N=C/c1ccc(-c2ccc(C(=O)O)cc2)o1	.	.	.	39.8µM	?	.
Cn1cnnc1Sc1ccc(/C=C/C(=O)c2ccc(O)cc2)cc1[N+](=O)[O-]	.	?	?	50µM	.	.
Cc1ccc(N=C2NC(=O)/C(=C/c3cccs3)S2)cc1C	.	.	.	.	10µM	.
c1nc2nc(Nc3ccc(N4CCOCC4)cc3)nc(NC3CCCCC3)c2[nH]1	.	/	/	/	/	/
C/C(=N\NC(=O)c1ccc(-c2ccccc2)cc1)C1C(=O)c2ccccc2C1=O	.	.	?	31.6µM	.	.
CCCSc1cc(NCCOC(=O)CCC)c([N+](=O)[O-])c2nonc12	.	.	.	.	.	.
O=C(Nc1ccccc1)N1CCCC2CCCCC21 (configuration not stated)	.	.	.	.	.	.
Cc1cc(-c2ccc(N=Nc3c(S(=O)(=O)O)cc4cc(S(=O)(=O)O)cc(N)c4c3O)c(C)c2)ccc1N=Nc1c(S(=O)(=O)O)cc2cc(S(=O)(=O)O)cc(N)c2c1O	0.89µM	/	/	/	/	/
